Results: PubChem BioAssay AID1159580 (chemical genetic matrix, 2015)
The whole screen tested about 5,500 compounds, of which about 2,000 (36%) were called active. Inconclusive results (about 18%) are left out. Cut-off read from the data, not from the text of the source: active = normalized growth mostly below about 0.91 (no sharp cut-off); inconclusive = no clear call, values can overlap the other calls; inactive = mostly above about 0.92. This is one part of the list.

Assay: chemical genetic growth profiling, strain panel (AID 1159580);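 note: tested at 20 µM; growth read once vehicle control cultures reached saturation at 30 °C; 1 = growth at the plate median or of vehicle wells; lower values mean less growth of the strain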
Details: growth OD

Measured: normalized growth

CC1(C)CC[C@]2(C)CC[C@]3(C)C(=CCC4[C@@]5(C)CC[C@H](O)C(C)(C)C5CC[C@]43C)C2C1 (some centres not stated)
inactive: S. cerevisiae deletion strains, locus YJL187C, strain SWE1, active compounds read low 1 | S. cerevisiae deletion strains, locus YJR066W, strain TOR1, active compounds read low 0.993 | S. cerevisiae deletion strains, locus YKL009W, strain mrt4, active compounds read low 0.988 | S. cerevisiae deletion strains, locus YKL068W, active compounds read low 0.985 | S. cerevisiae deletion strains, locus YKL085W, strain MDH1 (second series), active compounds read low 0.999 | S. cerevisiae deletion strains, locus YKL085W, strain MDH1, active compounds read low 0.999 | S. cerevisiae deletion strains, locus YKL160W, strain elf1, active compounds read low 0.987 | S. cerevisiae deletion strains, locus YKL190W, strain CNB1, active compounds read low 1 | S. cerevisiae deletion strains, locus YKR001C, strain vps1, active compounds read low 0.999 | S. cerevisiae deletion strains, locus YKR026C, strain gcn3, active compounds read low 0.989 | S. cerevisiae deletion strains, locus YKR091W, strain srl3, active compounds read low 0.993 | S. cerevisiae deletion strains, locus YLL001W, strain dnm1, active compounds read low 0.987 | S. cerevisiae deletion strains, locus YLL026W, active compounds read low 0.984 | S. cerevisiae deletion strains, locus YLL041C, strain sdh2, active compounds read low 1.01 | S. cerevisiae deletion strains, locus YLR027C, strain aat2, active compounds read low 0.98 | S. cerevisiae deletion strains, locus YLR039C, strain RIC1, active compounds read low 1.02 | S. cerevisiae deletion strains, locus YLR058C, strain SHM2, active compounds read low 1.01 | S. cerevisiae deletion strains, locus YLR102C, strain apc9, active compounds read low 1.01 | S. cerevisiae deletion strains, locus YLR113W, strain HOG1, active compounds read low 0.977 | S. cerevisiae deletion strains, locus YLR221C, strain rsa3, active compounds read low 0.987 | S. cerevisiae deletion strains, locus YLR258W, strain gsy2, active compounds read low 1.01 | S. cerevisiae deletion strains, locus YLR262C, strain YPT6 (second series), active compounds read low 1.01 | S. cerevisiae deletion strains, locus YLR268W, strain sec22, active compounds read low 1.03 | S. cerevisiae deletion strains, locus YLR320W, strain mms22, active compounds read low 0.994 | S. cerevisiae deletion strains, locus YLR342W, strain FKS1, active compounds read low 0.996 | S. cerevisiae deletion strains, locus YLR357W, strain rsc2, active compounds read low 0.971 | S. cerevisiae deletion strains, locus YLR370C, strain arc18, active compounds read low 0.999 | S. cerevisiae deletion strains, locus YLR371W, strain rom2, active compounds read low 0.973 | S. cerevisiae deletion strains, locus YLR384C, strain iki3, active compounds read low 0.967 | S. cerevisiae deletion strains, locus YLR418C, strain cdc73, active compounds read low 0.994 | S. cerevisiae deletion strains, locus YML016C, strain PPZ1, active compounds read low 1.01 | S. cerevisiae deletion strains, locus YML032C, strain rad52, active compounds read low 0.991 | S. cerevisiae deletion strains, locus YML120C, strain ndi1, active compounds read low 0.979 | S. cerevisiae deletion strains, locus YML124C, strain tub3, active compounds read low 0.984 | S. cerevisiae deletion strains, locus YMR058W, strain fet3, active compounds read low 0.988 | S. cerevisiae deletion strains, locus YMR078C, strain ctf18, active compounds read low 0.994 | S. cerevisiae deletion strains, locus YMR125W, strain sto1, active compounds read low 0.994 | S. cerevisiae deletion strains, locus YMR129W, active compounds read low 0.991 | S. cerevisiae deletion strains, locus YMR205C, strain PFK2, active compounds read low 1.01 | S. cerevisiae deletion strains, locus YMR223W, strain ubp8, active compounds read low 0.992 | S. cerevisiae deletion strains, locus YMR231W, strain pep5, active compounds read low 0.997 | S. cerevisiae deletion strains, locus YMR263W, strain SAP30, active compounds read low 0.979 | S. cerevisiae deletion strains, locus YMR307W, strain GAS1, active compounds read low 1.06 | S. cerevisiae deletion strains, locus YNL067W, strain RPL9B, active compounds read low 0.973 | S. cerevisiae deletion strains, locus YNL071W, strain lat1, active compounds read low 0.997 | S. cerevisiae deletion strains, locus YNL153C, strain GIM3, active compounds read low 0.973 | S. cerevisiae deletion strains, locus YNL183C, strain NPR1, active compounds read low 0.984 | S. cerevisiae deletion strains, locus YNL209W, strain ssb2, active compounds read low 0.975 | S. cerevisiae deletion strains, locus YNL233W, strain BNI4, active compounds read low 1.01 | S. cerevisiae deletion strains, locus YNL248C, strain rpa49, active compounds read low 0.985 | S. cerevisiae deletion strains, locus YNL250W, strain rad50, active compounds read low 0.963 | S. cerevisiae deletion strains, locus YNL271C, strain bni1, active compounds read low 0.978 | S. cerevisiae deletion strains, locus YNL298W, strain CLA4, active compounds read low 0.991 | S. cerevisiae deletion strains, locus YNL307C, strain MCK1, active compounds read low 1 | S. cerevisiae deletion strains, locus YNL322C, strain KRE1 (second series), active compounds read low 0.965 | S. cerevisiae deletion strains, locus YNR049C, strain mso1, active compounds read low 0.987 | S. cerevisiae deletion strains, locus YNR052C, strain pop2, active compounds read low 0.968 | S. cerevisiae deletion strains, locus YOL006C, strain TOP1, active compounds read low 1.14 | S. cerevisiae deletion strains, locus YOL012C, strain htz1 1.39 | S. cerevisiae deletion strains, locus YOL147C, strain pex11, active compounds read low 0.98 | S. cerevisiae deletion strains, locus YOR001W, strain rrp6, active compounds read low 1 | S. cerevisiae deletion strains, locus YOR061W, strain CKA2, active compounds read low 1.01 | S. cerevisiae deletion strains, locus YOR069W, strain VPS5, active compounds read low 1.01 | S. cerevisiae deletion strains, locus YOR070C, strain gyp1, active compounds read low 0.991 | S. cerevisiae deletion strains, locus YOR080W, strain dia2, active compounds read low 0.998 | S. cerevisiae deletion strains, locus YOR083W, strain WHI5, active compounds read low 1 | S. cerevisiae deletion strains, locus YOR106W, strain vam3, active compounds read low 0.993 | S. cerevisiae deletion strains, locus YOR136W, strain idh2, active compounds read low 0.994 | S. cerevisiae deletion strains, locus YOR144C, strain elg1, active compounds read low 0.994 | S. cerevisiae deletion strains, locus YOR184W, strain ser1, active compounds read low 1.02 | S. cerevisiae deletion strains, locus YOR231W, strain MKK1, active compounds read low 1.01 | S. cerevisiae deletion strains, locus YOR265W, strain rbl2, active compounds read low 0.996 | S. cerevisiae deletion strains, locus YOR270C, strain vph1, active compounds read low 1.05 | S. cerevisiae deletion strains, locus YOR290C, strain snf2, active compounds read low 0.989 | S. cerevisiae deletion strains, locus YOR316C, strain cot1, active compounds read low 0.993 | S. cerevisiae deletion strains, locus YPL051W, strain arl3, active compounds read low 1 | S. cerevisiae deletion strains, locus YPL078C, strain atp4, active compounds read low 1.01 | S. cerevisiae deletion strains, locus YPL106C, strain sse1, active compounds read low 0.961 | S. cerevisiae deletion strains, locus YPL240C, strain hsp82, active compounds read low 0.988 | S. cerevisiae deletion strains, locus YPL241C, strain CIN2, active compounds read low 0.992 | S. cerevisiae deletion strains, locus YPL256C, strain CLN2, active compounds read low 1.03 | S. cerevisiae deletion strains, locus YPR119W, strain clb2, active compounds read low 0.984 | S. cerevisiae deletion strains, locus YPR141C, strain kar3, active compounds read low 0.971 | S. cerevisiae deletion strains, locus YPR163C, strain tif3, active compounds read low 1 | S. cerevisiae deletion strains, locus YPR167C, strain met16, active compounds read low 0.982 | S. cerevisiae deletion strains, strain wtn01, active compounds read low 1.01 | S. cerevisiae strains, strain wild type, active compounds read low 1.02
